60 molecules from PubChem BioAssay AID1486 (The Scripps Research Institute Molecular Screening Center, 2009) can be followed below.

Hit rate of the full screen: of about 220,000 compounds, about 2,400 (1.1%) were called active.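 Rule for the calls: active = inhibition above a per-campaign cutoff, the mean inhibition of all tested compounds plus 3 SD (cut at about 27% in these data); inactive = the rest.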 The full list was thinned out, with actives kept by preference.

A word on the inhibition: it is the change of the read-out against control, counted positive when it falls.

This experiment in a line: parental Ba/F3 cell viability inhibition, counter-screen for JAK2V617F inhibitor project, murine pro-B, CellTiter-Glo luminescence (AID 1486).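 Note: 0% = DMSO wells and 100% = JAK Inhibitor I control wells.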 Particulars: CellTiter-Glo ATP luminescence, at 5.6 µM, active compounds read high. (The purpose of a counterscreen is to sort out artefacts and off-target activity.)
Regarding `Cc1ccc(C2NC(C(=O)O)CS2)cc1` (stereo not given), the inhibition was 4.83% (inactive).
The result for `CN(C(=O)COc1ncnc2c1cnn2-c1ccccc1)C1CCCCC1` reads -1.06% (inactive); that for `COCCOC(=O)C1=C(C)NC(=O)CC1c1cc2c(cc1Br)OCO2` (stereo not given), 3.68% (inactive); that for `CC(O)C(NS(=O)(=O)c1ccc(Cl)cc1)C(=O)OCc1cc([N+](=O)[O-])cc2c1OCOC2` (stereo not given), 4.65% (inactive).
To `COCC(C)n1c(C)cc(C(=O)COc2ccc(C)nc2[N+](=O)[O-])c1C` (stereo not given) belongs 3.84% (inactive).
Consider `Cc1ccc(Oc2ccc(N)cc2)cc1`, for which the inhibition was 2.65% (inactive).
To `Cc1ccc(OCC(=O)Nc2ccc(S(=O)(=O)Nc3ccccn3)cc2)cc1` belongs 0.56% (inactive); to `Cn1c(=O)c2c(nc(N/N=C/c3cccs3)n2Cc2ccc(Br)cc2)n(C)c1=O`, 2.68% (inactive).
To `O=C(/C=C/Sc1ncn[nH]1)c1ccc(Cl)cc1` belongs 59.2% (active); to `COc1ccc(C(=O)C[n+]2ccc(C)cc2)cc1`, 2.06% (inactive); to `Cc1ccc(/C=N/NC(=O)CN2CCN(Cc3ccccc3)CC2)s1`, 0.65% (inactive).
The result for `COc1ccc(Nc2cc(Cl)ccc2C(=O)O)cn1` reads -9.44% (inactive).
As to `Cc1ccc(CN(C)CC(=O)Nc2cccc([N+](=O)[O-])c2)o1`, the inhibition is 1.42% (inactive).
The result for `COc1cc(OC)cc(C(=O)N[C@H](C(=O)Nc2nc3ccccc3[nH]2)C(C)C)c1` reads 16.4% (inactive); that for `Oc1ccc2ccccc2c1N=Nc1nccs1`, 101% (active); that for `COc1ccc(N2CCN(Cc3cc(=O)oc4ccc5ccccc5c34)CC2)cc1`, 5.38% (inactive).
The result for `Cc1ccc(C)c(NC(=O)c2ccc(OC(=O)c3ccco3)cc2)c1` reads 5.55% (inactive).
On to `O=S(=O)(c1ccc(-c2ccccc2)cc1)N1CCCC1`, for which the inhibition is 7.94% (inactive).
Turning to `O=c1oc2ccccc2cc1-c1csc(Nc2ccc(O)cc2)n1`, the inhibition was 37.3% (active).
In the case of `CCCC1=Nc2cc(C(=O)NCc3ccco3)ccc2Sc2ccccc21`, the inhibition was 80.2% (active).
To `Brc1ccc2ncnc(NCc3cccnc3)c2c1` belongs -4.51% (inactive).
The result for `CCOC(=O)C1=C(CC)OC(N)=C(C#N)C1c1ccc(F)cc1F` (stereo not given) reads 0.94% (inactive); that for `Cc1ccc(NC(=O)c2oc3ccccc3c2C)c([N+](=O)[O-])c1`, 2.45% (inactive); that for `CCOc1cc(C(=O)N2CCc3cc(OC)c(OC)cc3C2)ccc1OC(F)F`, 78.2% (active).
To `Cc1ccc(NC(=O)Nc2ccccc2)c(Br)c1` belongs 5.76% (inactive); to `CCOC(=O)/C(=N\Nc1ccccc1[N+](=O)[O-])c1csc(Nc2ccccc2)n1`, 12% (inactive).
For `COc1ccccc1-c1c(C#N)c(N)nc2c1CCC2`, the inhibition is 0.32% (inactive).
For the molecule `COc1cc(Cl)c(C)cc1NC(=O)[C@@H]1CCCN1C(=O)c1cccs1`, the inhibition is 6.13% (inactive).
`COc1ccc(NC(=S)NCCNC(C)=O)cc1`: the inhibition is 3.11% (inactive).
To `CCOCCCn1c(NN)nc2ccccc2c1=O` belongs 1.96% (inactive).
The result for `COc1ccc(-c2nn(C)c(=O)c3ccccc23)cc1NC(=O)COc1ccccc1` reads -0.19% (inactive).
With `COc1cccc(Cn2cnc3c([N+](=O)[O-])c(C)c(C)cc32)c1`, the inhibition was 9.27% (inactive).
The result for `Nc1ccc(N=Nc2ccccc2Cl)c(N)n1` reads -6.75% (inactive); that for `COc1ccc(OCCC(=O)c2ccc(OC)cc2)cc1`, -3.65% (inactive).
The result for `c1ccc(Cc2cc[n+](Cc3ccccc3)cc2)cc1` reads 71.7% (active).
To `Cc1ccc2cc(/C=N/NC(=O)[C@@H]3CCCN3)c(Cl)nc2c1` belongs 0.27% (inactive).
Take `COC(=O)COc1cccc2c(=O)n(CC(=O)NCc3ccccc3)ccc12`: the inhibition is 44.3% (active).
To `O=C(Nc1nc2ccc([N+](=O)[O-])cc2s1)c1ccncc1` belongs -4.75% (inactive); to `Cc1cc(/C=N/Nc2ccc([N+](=O)[O-])cn2)c(C)n1-c1cccc(C(=O)O)c1`, -1.49% (inactive).
On to `C[C@@H](C(=O)N1CCNCC1)n1cc(CCC(=O)O)nn1`, for which the inhibition is -3.7% (inactive).
The result for `Cc1ccc(S(=O)(=O)CC(=O)Nc2c(C)n(C)n(-c3ccccc3)c2=O)cc1` reads 7.55% (inactive).
To `Cc1ccc(-c2cnc(NC(=O)CCC(=O)N(C)Cc3ccccc3)n2C)cc1` belongs 62.4% (active); to `O=c1cc(O)c(-c2cccc(C(F)(F)F)c2)c(Cl)[nH]1`, 13.5% (inactive).
The result for `CCCC(=O)Nc1nc2ccc(NC(=O)c3c(F)c(F)c(OC)c(F)c3F)cc2s1` reads 83.3% (active).
Turning to `O=C(CN1CCCCC1)Nc1ccccc1Cl`, the inhibition is 5.49% (inactive).
The result for `O=C(N/N=C/c1c[nH]c2ccccc12)c1cc2ccccc2o1` reads -2.26% (inactive); that for `COc1ccc(Cl)cc1NC(=O)C(C)N1CCc2ccccc21` (stereo not given), 4.67% (inactive); that for `CC1(C)CC(N2CCN(C(c3ccccc3)c3ccccc3)CC2)=CC(=[N+]2CCCCC2)C1`, 88.5% (active).
As to `CC1=C/C(=N\OS(=O)(=O)c2ccccc2)C=CC1=O`, the inhibition was 32.1% (active).
The result for `Cc1ccnc(NC(=O)c2ccc(NC(=O)c3ccco3)cc2)c1` reads -0.11% (inactive).
Consider `COC(=O)c1ccc(Cc2ccccc2)o1`, for which the inhibition is 1.87% (inactive).
Turning to `O=C(O)Cc1csc(NC(=O)CSc2nnnn2-c2ccc(O)cc2)n1`, the inhibition was -4.21% (inactive).
To `CCc1ccc(NC(=O)N2CCN(c3ccccc3)CC2)cc1` belongs 1.4% (inactive).
The result for `COc1ccc(Br)cc1CN(C)CC(=O)Nc1cc([N+](=O)[O-])ccc1OC` reads -2.62% (inactive); that for `Fc1ccc(NC(=S)N2CCc3[nH]c4ccccc4c3C2)cc1`, 35% (active); that for `Cc1ccc(N/N=C2\COC(C)(C)CC2=O)cc1`, -2.17% (inactive).
To `Cc1ccc(C(=O)COc2cccc(NC(=O)c3ccco3)c2)cc1` belongs 95.5% (active); to `Cc1ccc(CNC(=O)C2CC(c3ccccc3[N+](=O)[O-])=NO2)o1` (stereo not given), 0.33% (inactive).
Turning to `Cc1noc(C)c1C(=O)OCC(=O)/C=C1\N(C)c2ccccc2C1(C)C`, the inhibition was 4.98% (inactive).
The result for `Cc1cc(Cl)ccc1C(=O)C1CCCN(C(=O)CCN2CCCO2)C1` (stereo not given) reads 0.61% (inactive).
